# Bioassay records: PubChem, several laboratories
# A selection: hits, their analogues and other compounds. The true share with any hit is near 3.8%.
# Ecoli rRNA inh = inhibitors of bacterial rRNA selective over humanized ribosomes; E. coli WT GFP vs humanized-ribosome RFP mutants, fluorescence, 24 h; stronger effect = lower value; DMSO median 0, no signal -100; GFP signal change (wild-type ribosome), % (concentration not given with the values); actives 1.6% (n = 350,000);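 active = significant combined selectivity score with lowered wild-type GFP, culture density cut under 30%, mutant RFP and density less affected; inactive = any of these conditions unmet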
# proKLK7 act = activators of human kallikrein-7 zymogen; P49862; purified proKLK7, EDANS-DABCYL substrate fluorescence; 100% is mature enzyme control, 0% vehicle; actives 0.9% (n = 370,000); AID 652039; activation, % at 7 µM;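 active = activation above the mean of all tested compounds plus 3 SD, computed per campaign excluding outliers beyond control limits, cut at about 13% in these data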
# FGF22 binding = shifts melting point of recombinant human FGF22; recombinant FGF22 thermal shift, SYPRO orange fluorescence; percent of sucrose octasulfate shift, DMSO zero; activity (Tm shift, normalised), % at 9.99 µM; actives 1.5% (n = 340,000); AID 651658;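 active = mean Tm shift, scaled 0 neutral to 100 positive control, at about 1.3% or above, every replicate too, limit read from the data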
# ADAM17 inh = inhibitors of human ADAM17; P78536; inhibition, % at 6.95 µM; recombinant ADAM17, EDANS/DABCYL FRET peptide cleavage; actives 0.83% (n = 370,000);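 active = inhibition above the mean of compounds lying between control limits plus 3 SD, set per campaign, cut at about 8.5% in these data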;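 also: 0% = DMSO-only wells as the low control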
# ADAM10 inh = inhibitors of human ADAM10; O14672; recombinant ADAM10, EDANS/DABCYL FRET peptide cleavage, 3 h; inhibition, % at 7 µM; actives 0.62% (n = 370,000); AID 720582;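 active = inhibition above a per-campaign cutoff equal to the mean of compounds falling between control-based bounds plus 3 SD, cut at about 20% in these data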;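 also: 0% = DMSO wells while the 100% control is not disclosed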
# Target sequence (O14672 214-748 limits assumed): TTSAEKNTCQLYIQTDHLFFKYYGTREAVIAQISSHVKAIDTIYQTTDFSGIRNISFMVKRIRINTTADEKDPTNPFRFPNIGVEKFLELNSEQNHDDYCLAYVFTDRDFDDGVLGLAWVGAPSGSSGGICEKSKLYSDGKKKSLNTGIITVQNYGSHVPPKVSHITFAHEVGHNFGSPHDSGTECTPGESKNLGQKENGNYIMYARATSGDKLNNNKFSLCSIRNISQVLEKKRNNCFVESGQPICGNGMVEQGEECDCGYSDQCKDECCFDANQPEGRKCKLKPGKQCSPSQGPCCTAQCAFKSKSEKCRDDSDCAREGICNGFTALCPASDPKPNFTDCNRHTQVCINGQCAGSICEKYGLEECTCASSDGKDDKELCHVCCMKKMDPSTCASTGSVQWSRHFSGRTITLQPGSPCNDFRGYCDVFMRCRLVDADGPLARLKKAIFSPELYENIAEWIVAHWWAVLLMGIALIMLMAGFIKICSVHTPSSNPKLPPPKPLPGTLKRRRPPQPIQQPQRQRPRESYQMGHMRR
# Starred values were filed as active, the others as inactive; i = inactive; . = not tested or not shown.
SMILES,Ecoli rRNA inh,proKLK7 act,FGF22 binding,ADAM17 inh,ADAM10 inh
Oc1ccc(Cl)cc1Cc1cc(Cl)ccc1O,.,-0.5,0.4,7.5,25.6*
COc1cccc(-c2cc3nc(Nc4ccc(OC)c(OC)c4)n(C)c(=O)c3s2)c1,-6.1,0.5,-0.3,2.6,-11.2
Cc1ccc(Cn2c(C(C)Nc3nc(-c4ccc(Cl)c([N+](=O)[O-])c4)cs3)nc3cc(C(F)(F)F)ccc32)cc1 (stereo unspecified),18.4,0.0,0.2,3.8,-1.8
CCCCCCC(C)OC(=O)Nc1cccc2ccccc12 (stereo unspecified),1.4,0.0,-0.2,-2.7,2.5
CCOC(=O)c1nn(C)c2[nH]c(=O)n(C)c(=O)c12,0.3,-0.6,43.8*,2.1,5.6
O=C(C[C@H]1CC[C@H]2[C@@H](COC[C@@H](O)CN2S(=O)(=O)c2cccc(Cl)c2)O1)N1CCCCC1,-3.3,.,-0.2,.,.
C=C(C)Cn1c(=O)c2c(nc3n2CCCN3Cc2ccccc2)n(C)c1=O,-28.5*,0.0,-0.3,-5.0,6.7
O=C(Cn1c2[n+](c3ccc(C(F)(F)F)cc31)CCCCC2)c1ccc2c(c1)OCCO2,-37.8*,-0.1,0.2,-0.6,-7.0
COc1ccc(C#Cc2cnc3c(c2)C(=O)N([C@H](C)CO)C[C@@H](C)[C@H](CN(C)C(C)=O)O3)cc1,-0.9,.,0.7,.,.
CCCNC(=O)[C@H]1[C@H](CO)[C@H]2Cn3c(ccc(-c4ccncc4)c3=O)[C@@H]1N2CC1CC1,3.0,.,.,.,.
O=C(N/N=C/c1cccnc1)c1ccccc1NS(=O)(=O)c1cccs1,-30.5*,0.0,0.1,0.3,5.4
CC(=O)NC[C@H]1[C@@H](c2ccc(-c3ccccc3F)cc2)[C@@H](CO)N1C(C)=O,-1.0,.,-0.1,.,.
COc1cc(/C=N/N2CCOCC2)ccc1OC(=O)c1ccco1,15.8,0.2,42.9*,-3.0,-6.1
CNC(=S)N(CCc1c(C)[nH]c2ccccc12)Cc1ccco1,-20.0*,0.4,0.1,-1.4,1.1
CO[C@@H]1CN(C)C(=O)c2ccc(NC(=O)NC(C)C)cc2OC[C@H](C)N(C(=O)CC2CC2)C[C@@H]1C,0.8,.,0.0,.,.
CCOc1c2ccc(C(=O)N[C@H](C)C3CCCCC3)cc2nn1CCOC,0.1,2.5,44.2*,-213.4,i
CC=Cc1ccc2n(c1=O)C[C@@H]1[C@@H](CO)[C@H](C(=O)N3CCc4ccccc4C3)[C@H]2N1Cc1ccncc1 (mixture of isomers),-1.3,.,1.5*,.,.
O=c1[nH]c2cc([N+](=O)[O-])ccc2c2ccc([N+](=O)[O-])cc12,9.2,-0.6,0.0,-0.3,-5.1
COc1ccc(CC(=O)NCc2nnc(SCc3ccc(C)cc3)n2C)cc1,.,-0.2,43.3*,-0.9,-4.8
COc1cccc(/C=C(/C(=O)OCC(=O)NCC2CCCO2)c2ccccc2)c1 (stereo unspecified),-26.9,0.4,43.0*,-3.6,-0.9
COc1ccc(NC(=O)N(C)C[C@H]2OCCCC[C@@H](C)Oc3ccc(NC(=O)CCC(F)(F)F)cc3C(=O)N([C@H](C)CO)C[C@H]2C)cc1,-0.1,.,-0.2,.,.
O=C(Nc1ccc(O)c(-c2nc3ccccc3s2)c1)c1cccs1,7.7,-0.1,0.3,1.1,1.3
Nc1ccc2nc(-c3cccnc3)[nH]c2c1,.,-0.4,.,-4.7,-10.5
O=C(OCC(=O)N1CCN(Cc2ccccc2)CC1)c1ccc(Cl)cc1,.,0.1,43.6*,-1.3,-5.3
CCOc1ccccc1NC(=O)COc1ccc2ccc(=O)oc2c1,6.5,-0.6,0.4,-1.5,-14.3
O=C(CSC(=S)N1CCCC1)c1cc(Br)cc(Br)c1O,-30.1*,0.6,45.6*,-0.9,-5.3
CN(C)S(=O)(=O)c1ccc(C(=O)NCC(=O)N/N=C/c2ccccc2)cc1,9.8,0.1,43.5*,0.6,-2.0
Cc1ccc(S(=O)(=O)NC2=NCCCCC2)cc1,21.1,0.0,43.1*,-0.7,-9.0
